The target of test [1] is Aryl hydrocarbon receptor (Homo sapiens) (UniProt P35869). The test is described as follows: qHTS assay to identify small molecule that activate the aryl hydrocarbon receptor (AhR) signaling pathway (AID 743085). Also: nearly all actives have a fitted effect of over 15% in size. Also: potency is read from the fitted curve at half-maximal effect.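 As to activation: HG2L7.5c1 human HepG2 liver cells with stably integrated DRE-driven firefly reporter; series mostly up to about 70 µM.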 The procedure, abridged:
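AhR agonist activity is inferred from enhanced light output of a DRE-controlled firefly luciferase reporter in HepG2 cells, measured with ONE-Glo following 24 h treatment at 37C.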
On the technique in general: qHTS replaces the single test concentration by a dilution series.

Test [2] in a line: qHTS assay to identify small molecule that activate the aryl hydrocarbon receptor (AhR) signaling pathway - cell viability counter screen (AID 743086). Also: nearly all actives have a fitted effect of over 45% in size. Also: potency is read from the fitted curve at half-maximal effect. The procedure, abridged:
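HepG2-AhR-luc (HG2L7.5c1) cells, 4000/well, were preincubated 5 h at 37C, exposed to compound in qHTS format for 24 hr at 37C, then given CellTiter-Fluor for 30 min; viability was read as fluorescence in the reporter wells.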

The target in test [3] is Peroxisome proliferator-activated receptor gamma (Homo sapiens) (UniProt P37231). The test is described as follows: qHTS assay to identify small molecule agonists of the peroxisome proliferator-activated receptor gamma (PPARg) signaling pathway (AID 743094; active = well fitted activation curve with a large enough effect in the signal ratio in the repeat runs, not every such curve was filed as active; the % refers to the signal ratio). The procedure, abridged: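 Fluorescence-based beta-lactamase readout in HEK293H PPARg UAS-bla cells after 17 h compound exposure (37C) and 1 h B/G FRET substrate incubation at room temperature.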

Test [4] shares this target. The test can be described thus: qHTS assay to identify small molecule antagonists of the peroxisome proliferator-activated receptor gamma (PPARg) signaling pathway (AID 743191; calls by dose curve; also: nearly all actives have a fitted effect of over 30% in size; also: potency is read from the fitted curve at half-maximal effect). The procedure, abridged:
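GeneBLAzer PPARg UAS-bla HEK293H cells carrying a UAS-driven beta-lactamase reporter were plated at 3000 cells/well, preincubated 5 h at 37C, then given compound for 17 h at 37C; LiveBLAzer B/G FRET substrate was read after 1 h at room temperature.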

Test [5] is described as follows: qHTS assay to identify small molecule antagonists of the peroxisome proliferator-activated receptor gamma (PPARg) signaling pathway - cell viability counter screen (AID 743194). Also: nearly all actives have a fitted effect of over 55% in size. Also: potency is read from the fitted curve at half-maximal effect. The procedure, abridged: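 PPARg-UAS-bla HEK293H cells were plated, rested 5 h at 37 C, then treated with compounds plus rosiglitazone (50 nM final) for 17 h at 37 C; viability was then read by CellTiter-Glo luminescence after 30 min at room temperature.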

A short description of test [6]: qHTS assay for small molecule agonists of the antioxidant response element (ARE) signaling pathway - cell viability counter screen (AID 743203; calls by dose curve; also: nearly all actives have a fitted effect of over 55% in size; also: potency is read from the fitted curve at half-maximal effect). The procedure, abridged: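 Parallel cytotoxicity read-out for the ARE-bla screen: HepG2 reporter cells, 16 hrs with compounds, then CellTiter-Glo luminescence.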
Test [7] is described as follows: qHTS assay for small molecule activators of the heat shock response signaling pathway - cell viability counter screen (AID 743209). Also: nearly all actives have a fitted effect of over 50% in size. The procedure, abridged: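 To flag cytotoxic compounds, HSE-bla HeLa cells plated at 1500 cells/well were dosed for 5 h at 37 C, followed by the reporter FRET read and then CellTiter-Glo, with luminescence recorded 30 min after reagent addition.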

Test [8] is described as follows: qHTS assay to identify small molecule agonists of the peroxisome proliferator-activated receptor delta (PPARd) signaling pathway - cell viability counter screen (AID 743211). Also: nearly all actives have a fitted effect of over 55% in size. The procedure, abridged:
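qHTS cell viability: PPARd-bla HEK293H; 17 h cpd, 37C; CellTiter-Glo, luminescence at 30 min RT.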

A short description of test [9]: qHTS assay for small molecule activators of the heat shock response signaling pathway (AID 743210; active = well fitted activation curve with a large enough effect in the signal ratio in the repeat runs, with a control signal flat, not every such curve was filed as active; the % refers to the signal ratio;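 also: HeLa cells with beta-lactamase reporter driven by heat shock elements; series mostly up to about 63 µM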). The procedure, abridged:
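Activation of heat shock element-controlled beta-lactamase expression is measured in HeLa cells by LiveBLAzer FRET fluorescence, with compound exposure lasting 5 h at 37 C and substrate loading 2.5 h at room temperature.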

Test [10] is described as follows: qHTS assay for small molecule agonists of the antioxidant response element (ARE) signaling pathway (AID 743202; active = well fitted activation curve with a large enough effect in the signal ratio in the repeat runs, not every such curve was filed as active; the % refers to the signal ratio; also: potency is read from the fitted curve at half-maximal effect). The procedure, abridged: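 Steps: seed ARE-bla HepG2 cells (2,000/well); incubate 5 h at 37 C; add compounds by pin tool; incubate 16 h at 37 C; add FRET substrate; read fluorescence after 2 h at RT.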

This passage reports Potency and outcome results from PubChem BioAssay (Tox21).

Several values for one entry are separate records, joined by “and”; a condition that tells them apart may be missing. Identical values can stand only once. Records with an inconclusive call do not appear. A number with no mark means an inactive call. Activity calls are given as the source filed them. Unless noted, calls follow the shape of the dose curve; as a rule, active = well fitted curve in the direction sought with a large enough effect in the repeat runs; inconclusive = weak or mixed curves; inactive = no such curve, though single readings can be large; an effect the other way counts as inactive or inconclusive.

Sequence of Peroxisome proliferator-activated receptor gamma (Homo sapiens) (P37231 whole entry, looked up): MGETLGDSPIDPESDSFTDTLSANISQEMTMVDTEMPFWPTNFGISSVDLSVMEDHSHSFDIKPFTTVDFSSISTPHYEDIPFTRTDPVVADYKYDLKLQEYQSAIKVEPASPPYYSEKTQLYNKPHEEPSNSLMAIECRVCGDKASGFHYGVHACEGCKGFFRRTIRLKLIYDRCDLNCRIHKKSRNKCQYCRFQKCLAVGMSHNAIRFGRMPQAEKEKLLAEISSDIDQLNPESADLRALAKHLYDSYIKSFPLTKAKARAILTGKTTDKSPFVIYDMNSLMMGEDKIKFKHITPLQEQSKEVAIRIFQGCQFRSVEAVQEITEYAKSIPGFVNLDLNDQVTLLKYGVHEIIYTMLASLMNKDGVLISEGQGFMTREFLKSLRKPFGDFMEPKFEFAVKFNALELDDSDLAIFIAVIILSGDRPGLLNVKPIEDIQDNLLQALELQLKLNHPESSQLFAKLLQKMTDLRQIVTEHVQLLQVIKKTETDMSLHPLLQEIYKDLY
Sequence of Aryl hydrocarbon receptor (Homo sapiens) (P35869 whole entry, looked up): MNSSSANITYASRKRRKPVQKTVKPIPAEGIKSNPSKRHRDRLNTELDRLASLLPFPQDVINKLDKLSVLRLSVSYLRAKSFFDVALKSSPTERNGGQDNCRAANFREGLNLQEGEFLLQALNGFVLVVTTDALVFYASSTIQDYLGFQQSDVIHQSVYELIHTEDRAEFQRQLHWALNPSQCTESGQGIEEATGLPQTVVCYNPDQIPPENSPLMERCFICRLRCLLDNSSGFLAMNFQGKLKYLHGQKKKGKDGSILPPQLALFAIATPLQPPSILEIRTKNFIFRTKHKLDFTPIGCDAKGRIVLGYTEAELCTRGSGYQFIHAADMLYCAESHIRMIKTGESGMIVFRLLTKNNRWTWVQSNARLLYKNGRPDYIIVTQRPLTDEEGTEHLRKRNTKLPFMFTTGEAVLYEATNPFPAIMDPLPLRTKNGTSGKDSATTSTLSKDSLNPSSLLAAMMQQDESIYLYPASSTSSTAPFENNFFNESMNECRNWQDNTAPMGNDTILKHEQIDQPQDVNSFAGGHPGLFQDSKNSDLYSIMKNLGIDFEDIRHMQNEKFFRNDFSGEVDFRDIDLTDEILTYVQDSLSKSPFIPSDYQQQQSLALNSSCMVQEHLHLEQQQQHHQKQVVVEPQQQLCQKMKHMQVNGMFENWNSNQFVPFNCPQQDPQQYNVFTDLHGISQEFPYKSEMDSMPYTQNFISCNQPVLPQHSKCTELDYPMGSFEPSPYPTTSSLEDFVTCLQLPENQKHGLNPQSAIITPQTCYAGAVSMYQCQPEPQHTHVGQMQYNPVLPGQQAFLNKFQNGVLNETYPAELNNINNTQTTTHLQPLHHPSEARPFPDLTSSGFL

`CCCCCCCCCCCCSC#N`: the Potency result in [1], in [2], in test [3], in test [4], in [5] and in test [6] was “inactive” in each case. In test [8], the Potency entry was “inactive”. For the same compound, the call in [7] was inactive.
Consider `COc1ccc(C(=O)Nc2ccccc2)cc1[N+](=O)[O-]`, for which, in test [1], the Potency was 30.9 µM (active). Moreover, the Potency result in test [2], in test [3], in test [5], in [6] and in test [8] was “inactive” each time. Besides, the outcome in test [7] and in [9] was inactive.
`C=CC(C)(O)CC/C=C(/C)CCC=C(C)C` (configuration not stated): the Potency entry in test [1], in test [2], in [3], in test [5], in test [6] and in [8] was “inactive” throughout. Moreover, the outcome in [7] and in test [9] was inactive.
As to `CC(=O)Oc1cccc2c1C(=O)c1c(OC(C)=O)cc(C(=O)O)cc1C2=O`, the Potency entry in [1], in [2], in test [3], in [5], in test [6] and in [8] was “inactive” in each case. For the same compound, the Potency in [10] is 15 µM (active). Moreover, the compound was classed as inactive in [9].
For `CS(C)=O`, the Potency result in test [1], in [2], in [3], in test [5] and in [8] was “inactive” each time. For the same compound, the compound was classed as inactive in test [7].
As for `O=C(O)c1ccncc1`, the Potency entry in test [1], in test [2], in test [3], in [10], in test [6] and in [8] was “inactive” throughout. The result in test [7] and in test [9] was inactive.
For the compound `CC(C)C[C@H](NC(=O)[C@H](Cc1ccccc1)NC(=O)c1cnccn1)B(O)O`, the Potency result in test [1] was “inactive”. In addition, the Potency was 376 nM (active) and 335 nM (active) in test [2]; 0.0841 µM (active) in test [5]; 0.0237 µM (active) in test [10]; 0.335 µM (active) in test [6]. For the same compound, the call in [7] was inactive.
For `CCCCCCCCCCCCCCCCN`, the Potency entry in test [1], in test [2], in [3], in [6] and in test [8] was “inactive” throughout. The result in test [7] and in test [9] was inactive.
As for `CCCCOC(=O)C(C)Oc1ccc(Oc2ccc(C(F)(F)F)cn2)cc1` (configuration not stated), the Potency entry in test [1], in test [2], in test [3], in test [5], in test [6] and in [8] was “inactive” in each case. The compound was called inactive in [7] and in test [9].
Take `CC(=O)c1ccc(Cl)c(Cl)c1Cl`: the Potency result in [1], in test [2], in test [3], in [5], in [10] and in [6] was “inactive” each time. Also, the Potency entry in test [8] is “inactive”. Moreover, the outcome in test [7] and in test [9] was inactive.
Turning to `O=C(O)c1c2ccccc2cc2ccccc12`, the Potency result in test [1], in test [2], in test [4], in test [5], in test [10] and in test [8] was “inactive” throughout. Also, the result in test [7] and in test [9] was inactive.
With `CCCCCCCCCCCCSCCOCCO`, the Potency result in test [1], in test [2], in test [3], in test [5], in test [6] and in test [8] was “inactive” each time. The result in test [7] and in [9] was inactive.
For `Oc1ccc(Oc2ccccc2)cc1`, the Potency result in [1], in test [2], in [3], in test [5], in [6] and in [8] was “inactive” in each case. For the same compound, the Potency in [10] is 18.3 µM (active). In addition, the compound was classed as inactive in test [7] and in test [9].
With `CCC(=O)O[C@@H]1C[C@H]2CC[C@]1(C)C2(C)C`, the Potency entry in test [1], in test [2], in [3], in test [5], in test [10] and in [8] was “inactive” in each case. Moreover, the outcome in test [7] and in [9] was inactive.
Turning to `CC(=O)Nc1ccn(C2COC(COC(=O)c3ccccc3)O2)c(=O)n1` (configuration not stated), the Potency result in test [1], in test [2], in test [5], in [10], in test [6] and in test [8] was “inactive” each time. Also, the compound was called inactive in [7] and in [9].
For the compound `O=C(O)c1ccc(O)c(O)c1`, the Potency result in [1], in test [2], in test [3], in [5], in test [10] and in [6] was “inactive” throughout. Besides, in [8], the Potency entry is “inactive”. Besides, the outcome in [9] was inactive.
On to `c1ccc(CN(Cc2ccccc2)Cc2ccccc2)cc1`, for which the Potency entry in [1], in [2], in test [3] and in [6] was “inactive” each time. Further, the compound was classed as inactive in [7] and in test [9].
Turning to `Clc1cccc(C(c2ccc3nc[nH]c3c2)n2ccnc2)c1` (configuration not stated), the Potency in [1] was 2.66 µM (active). Besides, the Potency result in [2], in [3], in [5], in test [10], in test [6] and in test [8] was “inactive” each time. In addition, the compound was classed as inactive in [7] and in [9].
For `CC(C)=CCC[C@H](C)CCO`, the Potency result in test [1], in test [2], in test [3], in test [5], in test [10] and in [6] was “inactive” throughout. In [8], the Potency entry is “inactive”. The compound was called inactive in [7] and in test [9].
Consider `CC(C)CC(C)(C)C`, for which the Potency entry in test [1], in [2], in test [3], in test [5], in test [10] and in test [6] was “inactive” each time. Besides, the Potency result in test [8] is “inactive”. In addition, the outcome in [9] was inactive.
For `O=C(Nc1ccc2c(c1)Cc1ccccc1-2)C(F)(F)F`, the Potency in test [1] was 61.1 µM (active). Also, the Potency entry in [2], in test [3], in test [5], in [6] and in test [8] was “inactive” throughout. For the same compound, the compound was called inactive in test [7] and in test [9].
Regarding `C[C@H](CN1CCCC1)C(=O)c1ccc(C(F)(F)F)cc1`, the Potency result in test [1], in test [2], in [3], in [5] and in [6] was “inactive” in each case. The outcome in test [7] and in test [9] was inactive.
`O=C(O)c1cccnc1Nc1cccc(C(F)(F)F)c1`: the Potency entry in test [1], in [2], in test [6] and in test [8] was “inactive” throughout. Besides, the Potency in test [4] is 11.9 µM (active). Further, in [9], the outcome was inactive.
In the case of `N#CCCCC(C#N)CCC#N` (configuration not stated), the Potency entry in test [1], in test [2], in test [3], in test [10], in [6] and in test [8] was “inactive” throughout. Besides, the result in [7] and in test [9] was inactive.
On to `O=C1c2ccccc2C(=O)c2c1ccc(O)c2O`, for which the Potency in test [1] is 29.8 µM (active). Moreover, the Potency entry in test [2], in test [3], in test [5], in test [6] and in test [8] was “inactive” each time. For the same compound, the outcome in test [7] was inactive.
With `O=C(O)COCC(=O)O`, the Potency result in [1], in test [2], in test [3], in test [5], in test [10] and in test [6] was “inactive” throughout. Besides, in [8], the Potency result is “inactive”. Moreover, the result in [7] and in [9] was inactive.
In the case of `Cc1ccc(NC=O)c(C)c1`, the Potency entry in test [1], in test [2], in [3], in [5], in test [10] and in test [6] was “inactive” in each case. The Potency result in [8] is “inactive”. The compound was called inactive in test [9].
As to `CC1=C(C)C(=O)C(C(CCCCCC(=O)O)c2ccccc2)=C(C)C1=O` (configuration not stated), the Potency result in [1], in test [2], in [4], in test [5], in test [6] and in test [8] was “inactive” in each case. The compound was classed as inactive in test [7] and in test [9].
Take `C=CC(O)CCCCC` (configuration not stated): the Potency entry in test [1], in test [2], in [3], in [5], in test [10] and in test [6] was “inactive” each time. Moreover, the Potency entry in test [8] is “inactive”. For the same compound, the compound was classed as inactive in test [7] and in test [9].
